Bioassay records: PubChem BioAssay, Broad Institute
CASP6 VEID inh: blocks human caspase-6 cleavage activity. P55212. purified caspase-6, Z-VEID-R110 cleavage fluorescence. inhibition, % at 12.5 µM. 350,000 tested, 0.53% active;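 active = mean inhibition across replicates at least about 35%, with every replicate also reaching that limit, limit read from the data; inconclusive = only one of the two criteria met; inactive = neither criterion met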;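 note: 0% = median of neutral control wells and 100% = no fluorescence left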
Target sequence (P55212 24-179 limits assumed): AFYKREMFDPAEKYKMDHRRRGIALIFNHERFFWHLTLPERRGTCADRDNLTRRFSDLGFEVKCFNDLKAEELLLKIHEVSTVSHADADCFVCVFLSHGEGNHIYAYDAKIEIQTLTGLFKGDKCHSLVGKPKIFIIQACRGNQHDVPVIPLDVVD
Target sequence (P55212 194-293 limits assumed): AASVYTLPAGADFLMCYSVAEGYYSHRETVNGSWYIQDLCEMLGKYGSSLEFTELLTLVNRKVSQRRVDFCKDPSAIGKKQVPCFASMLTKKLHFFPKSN
RAD52 inh: RAD52 (human) annealing inhibition; P43351; recombinant RAD52 DNA annealing, FRET fluorescence; inhibition, % at 18.7 µM; 360,000 tested, 0.46% active;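 active = every replicate showing at least 50% inhibition; inconclusive = mean inhibition at least 50% but not in every replicate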
Target sequence (P43351 whole entry, looked up): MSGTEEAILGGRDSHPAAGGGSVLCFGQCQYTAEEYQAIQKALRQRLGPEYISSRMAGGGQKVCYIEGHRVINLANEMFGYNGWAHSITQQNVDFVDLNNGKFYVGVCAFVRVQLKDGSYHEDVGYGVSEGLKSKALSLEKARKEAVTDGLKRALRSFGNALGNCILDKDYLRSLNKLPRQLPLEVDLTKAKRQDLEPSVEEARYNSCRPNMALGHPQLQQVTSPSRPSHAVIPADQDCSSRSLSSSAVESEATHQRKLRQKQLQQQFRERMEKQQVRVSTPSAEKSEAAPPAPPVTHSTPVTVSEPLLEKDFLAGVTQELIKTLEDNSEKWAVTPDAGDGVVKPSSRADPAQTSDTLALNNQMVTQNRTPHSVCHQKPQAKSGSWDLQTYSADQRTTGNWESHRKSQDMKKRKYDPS
miR122 inh: miR-122 inhibition in Huh7 cells. 340,000 tested, 0.3% active. Huh7 miR-122 Renilla luciferase sensor, 48 h; neutral wells = 0, positive control = 100. activation (reporter increase), % at 12.5 µM. AID 602342;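 active = mean replicate activation score at least 90 and every replicate individually at or above 90; inconclusive = only one of the two criteria met; inactive = neither criterion met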;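 note: higher luciferase means less miR-122 activity so hits act as miR-122 inhibitors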
NSD2 inh: blocks human histone methyltransferase NSD2; NSD2 peptide methylation, AlphaScreen, 120 min; inhibition, % at 12.5 µM; 310,000 tested, 0.54% active; AID 743445; in the data active = inhibition above about 50%
AF4-AF9 inh: blocks AF4 peptide binding to human AF9; AlphaScreen, biotin-AF4 peptide binding to FLAG-AF9; inhibition, % at 10 µM; 350,000 tested, 0.47% active;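 active = every replicate reaching a set inhibition limit, whatever the replicate mean, cut at about 25% in these data; inconclusive = mean inhibition reaches that limit but some replicates miss it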;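 note: 0% = plate neutral control median and 100% = total signal loss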
* hit, by the source's call; ? = inconclusive; . = no result given; [ ] = remark or other dose. Only some compounds are listed: those with a hit (about 1.5% of all), similar ones and a draw of the others.

SMILES	CASP6 VEID inh	RAD52 inh	miR122 inh	NSD2 inh	AF4-AF9 inh
C[C@@H](O)C#Cc1ccc2c(c1)O[C@H](CN(C)C(=O)C1CC1)[C@@H](C)CN([C@@H](C)CO)S2(=O)=O	0.1	10.3	-3.0[16.7 µM]	.	-3.6
Cc1ccc2c(c1)c1c(n2CC(O)CNC2CCCCC2)CCCC1 (configuration not stated)	49.5*	24.5	-2.1	.	29.9*
COc1ccc(C2NC(C(=O)O)Cc3c2[nH]c2ccccc32)cc1CN1CCN(c2ccc(F)cc2)CC1 (configuration not stated)	0.7	-10.0	-0.6	.	12.8
CN(CCc1ccccc1)c1cc2c(c3c1ccn3C)C1CCC2O1 (configuration not stated)	8.9	1.4	0.5	.	27.6*
COCCCNC(=S)Nc1ccc2nc(N3CCOCC3)cc(C)c2c1	-0.3	-6.8	3.9	-1.5	4.2
COc1cc(S(=O)(=O)NC2CCCCC2)c(C)cc1C	-3.2	-7.6	163.1*	-1.9	-1.8
COc1ccc(NC(=O)Nc2cccc3c2O[C@@H](CN(C)Cc2ccc(Cl)c(Cl)c2)[C@@H](C)CN([C@H](C)CO)C3=O)cc1	.	.	65.0[16.7 µM]	.	.
CCCCCCC(=O)Nc1cc2c(C)cc(=O)oc2cc1C	.	.	2.6	-3.8	.
CC(=O)c1cccc(N(CC(=O)NC2CCCCC2)C(=O)c2csnn2)c1	-3.4	-12.2	.	-0.3	34.1*
O=C1C=CCCN1C(=O)/C=C/c1ccccc1	-1.1	10.7	.	.	-2.8
CC(C)CC#Cc1ccc([C@H]2[C@H](CO)N3C(=O)CN(C(=O)Cc4cccnc4)C[C@@H]23)cc1	3.0	-7.0	.	.	2.7
O=C(Nc1nnc(Cc2c[nH]c3ccccc23)s1)c1ccc(Cl)cc1Cl	58.2*	-9.6	.	2.9	1.0
CN(C)CC(=O)N[C@@H]1C=C[C@H](CC(=O)O)O[C@H]1CO	1.6	3.6	.	.	-5.1
COc1ccc(/C=N/Nc2cc(N(C)C)nc(N(C)C)n2)cc1	8.5	6.6	.	33.3	27.8*
CCn1c(CNC(=O)COc2ccc(C(C)C)cc2)nnc1SCC(=O)Nc1ccccc1C(C)C	.	.	-0.2	-0.3	.
N#Cc1c(-c2ccccc2)cc(-c2ccc3c(c2)OCO3)[nH]c1=O	0.8	-7.7	.	-3.0	-0.9
Cc1nnc(NC(=O)CSc2nnc(CNC(=O)c3ccccc3F)n2C(C)C)s1	14.2	-22.1	-2.8	2.7	-11.4
CN(C)c1ccc(NC(=O)C2C3C=CC(C3)C2C(=O)O)cc1 (configuration not stated)	41.6*	58.5*	.	.	29.3*
C#CCOCCOCCOCCNc1nc(N2CCN(C(=O)[C@H](CCCN=C(N)N)n3cc(C(N)[C@@H](C)CC)nn3)CC2)nc(N2CCN(C(=O)[C@H](CC(N)=O)n3cc([C@@H](N)CC(N)=O)nn3)CC2)n1 (some centres not stated)	-198.3	12.5	-4.5	.	25.2*
O=C(O)c1ccc(Cl)c(S(=O)(=O)Nc2ccc3cn[nH]c3c2)c1	37.4*	-6.5	.	13.3	-0.3
O=C(N/C=C/c1ccco1)NCc1ccccc1	41.6*	-49.8	.	20.5	-1.8
COC(=O)c1ccc(C(=O)OC)c(NC(=O)CN(c2ccc3c(c2)OCO3)S(C)(=O)=O)c1	41.9*	0.5	-1.8	1.1	4.8
CCOC(=O)c1c(NC(=O)C2CC(Cl)=CCC2C(=O)O)sc2c1CC(C)(C)OC2 (configuration not stated)	42.6*	-7.3	7.2	2.1	-0.8
COc1ccc(CN2CCn3ncc(C(=O)Nc4ccccc4)c3C2=O)cc1	.	.	0.3	1.9	.
O=C1NC(=S)S/C1=C\C=C\c1ccc([N+](=O)[O-])o1	96.1*	-6.7	?	.	7.1
SMILES	CASP6 VEID inh	RAD52 inh	miR122 inh	NSD2 inh	AF4-AF9 inh
COc1ccc2c3c(n(C)c2c1)[C@@H](CO)N(CC1CC1)CC31CN(C(=O)c2ccc(F)cc2)C1	.	.	.	.	7.4
O=C(C[C@H]1CC[C@@H]2[C@H](COC[C@@H](O)CN2S(=O)(=O)c2ccccc2)O1)Nc1ccccc1	0.2	-2.5	5.8[16.7 µM]	.	-1.4
Cc1ccc2c(c1)c1c(n2CC(O)CN2CCC(C)CC2)CCCC1 (configuration not stated)	45.9*	-20.4	-7.2	9.1	4.2
Cc1ccc(S(=O)(=O)N(C)C[C@@H]2Oc3ccc(NC(=O)CCCCCC(=O)Nc4ccccc4N)cc3C(=O)N([C@H](C)CO)C[C@H]2C)cc1	0.4	-36.5	.	.	1.8
COc1cc2cccc(OC)c(=O)c2c(OC)c1OC	2.5	-4.5	-1.4	.	-1.6
Cc1c(NC(=O)C2C3C=CC(C3)C2C(=O)O)c(=O)n(-c2ccccc2)n1C (configuration not stated)	35.7*	-3.4	.	3.3	1.1
Oc1ccc(/C=N/N(Cc2ccccc2)c2ccccc2)c(O)c1O	20.4	-8.3	.	30.0	27.0*
COc1cc(C)c(C(C)C)cc1S(=O)(=O)N1CCN(C)CC1	.	.	149.0*	3.4	.
O=C(C[C@@H]1C=C[C@@H](NC(=O)C2CCC2)[C@H](CO)O1)NCCCN1CCOCC1	-10.6	-5.6	3.7[16.7 µM]	.	-0.3
COc1ccccc1-c1cnc2c(c1)C(=O)N([C@H](C)CO)C[C@@H](C)[C@@H](CN(C)CC1CCOCC1)O2	-0.7	6.9	1.3[16.7 µM]	.	-3.4
CCOc1cc(/C=N/NC(=O)c2ccc(-c3csc(Nc4ccc(C)cc4)n3)cc2)ccc1OCC(=O)O	50.3*	-4.1	8.4	-4.9	-3.5
Cc1cc(Cl)c(S(=O)(=O)Nc2ccc3c(c2)OCO3)cc1OCC(=O)NC1CCCCC1	.	.	94.4*	2.3	.
O=C(O)C1C2C=CC(C2)C1C(=O)Nc1ccccc1Br (configuration not stated)	47.7*	-7.0	.	0.5	2.5
Cc1cccc(S(=O)(=O)N2C[C@@H]3N[C@H](C2)C3c2ccc(-c3cccnc3)cc2)c1 (some centres not stated)	0.8	-11.3	.	.	1.4
CC(C)CC#Cc1ccc2c(c1)O[C@@H](CN(C)C(=O)Cc1ccccn1)[C@H](C)CN([C@@H](C)CO)S2(=O)=O	-0.5	4.5	-19.3[16.7 µM]	.	4.7
Cc1cc(C)n(-c2nc(NCc3cccnc3)c3c4c(sc3n2)COC(C)(C)C4)n1	.	.	4.8	-0.6	.
CCOC(=O)CCCCC(=O)c1[nH]c(=O)[nH]c1CSCCO	-4.6	3.1	.	4.3	76.7*
C[C@@H]1CN([C@H](C)CO)C(=O)c2cccc(NS(=O)(=O)c3ccc(Cl)cc3)c2O[C@H]1CN(C)Cc1ccc(C(=O)Nc2ccccc2N)cc1	-2.6	6.4	.	.	-1.4
Cc1ccc2c(c1)c1c(n2CC(O)CNC(CO)(CO)CO)CCCC1 (configuration not stated)	-4.1	-15.6	.	.	?
O=C1Nc2cc(Cl)cnc2N2CCCC12 (configuration not stated)	39.7*	-18.4	-3.1	.	3.5
Cc1c(O)cc2c(c1O)C(=O)CC(c1ccc(O)cc1)O2 (configuration not stated)	46.1*	-11.9	5.7	.	-0.2
CC(=O)C1=C(O)C(=O)N(CCc2c[nH]c3ccccc23)C1c1ccc(C)cc1 (configuration not stated)	2.7	-36.8	.	2.4	1.0
CCN1CCN(CC(=O)n2c3c(c4ccccc42)CC(C)CC3)CC1 (configuration not stated)	.	.	-3.2	16.0	.
Cc1ccc2c(c1)c1c(n2CC(O)CN2CCCCC2C)CCCC1 (configuration not stated)	-3.2	-24.3	-0.2	13.0	12.1
COc1ccc2c3c(n(C)c2c1)[C@H](CO)N(Cc1nccs1)CC31CN(C(=O)CC2CC2)C1	1.4	3.1	.	.	-0.1
